Data from PubChem BioAssay AID1508600 (Functional Genomics Laboratory (NCATS/FGL), 2020).
In all, about 53,000 sequences went through this assay and about 3,700 (7%) were called active.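 Rule for the calls: active = gene knockdowns whose robust z-score for IL-1 alpha signal is at least 2 or at most -2, so actives lie on both sides; inactive = the rest.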 Only a selection was taken, and actives are over-represented in it overall.

assay: Components of the Cytosolic LPS Sensing Pathway: Gene Identification via Genome-wide siRNA Screen; conditions: RAW264.7 macrophages, IL-1a HTRF, actives lie on both sides, screened at 100 nM (by protocol), cells primed 5 h with Pam3CSK4 first;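 note: robust z of the log signal after scaling to non-targeting control siRNA wells of the plate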
Outline: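 Cells (RAW264.7, 1×10^4 per well) were transfected with siRNA at 100 nM and cultured 48h at 37 degrees C. Pam3CSK4 was added for 5 hours; LipidA transfection followed for 24 hour. IL-1a was then measured by HTRF.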

| Sequence | z-score |
| --- | --- |
| CGCCUCAUCAUCUCGAUUCTT against Cnga3 | -1.63 (inactive) |
| CCUACCACAUGGAUGAGUATT against Accs | 0.525 (inactive) |
| GCUCGCUAAAGUGAUUAAATT against Gm5533 | 0.867 (inactive) |
| GGGCCACACAGAAAUGGUUTT against Ank1 | 0.994 (inactive) |
| AUGUGGCAAAACCUUUGCATT against Zfp960 | 0.615 (inactive) |
| GCCAUUCACUUAAUUCAGUTT against H2ac8 | -1.32 (inactive) |
| GGAGCUGAUGACUUCAGGCTT against Mmp19 | 1.17 (inactive) |
| GGAAUGGUAAUGCUAUUGGTT against Tmem39a | 0.169 (inactive) |
| GUUUCAGUGCAGCCAUUACTT against Olfr518 | -0.747 (inactive) |
| CCCAGCAUGGAUCAAGCACTT against Krt73 | 0.864 (inactive) |
| GGACAGAACCAUCUGAAGGTT against Aldh18a1 | 1.43 (inactive) |
| GGAGGCAGCUCCUAUGAUGTT against Rbm28 | 0.378 (inactive) |
| CGCAGCAGGAAUCAGGAAUTT against Tsr1 | 0.222 (inactive) |
| GGUGAUAUGUGUGGGCUUGTT against Fahd2a | -2.06 (active) |
| GGGAGAAGGUGGAAAUACUTT against Hdgfl3 | 1.63 (inactive) |
| GGAGCAGAACAUUAUCUUCTT against Tnn | 0.603 (inactive) |
| CCAAUCUUAGUCAUCCAUUTT against Foxo6 | -2.27 (active) |
| CCCUGUGACUCCAAAAUGATT against Dbh | -1.01 (inactive) |
| CGUACAGUGAUGAUUUUGATT against Cep162 | 0.218 (inactive) |
| GGCUUUAUCAGAUCCAACCTT against Tmem108 | 2.47 (active) |
| CCGUGACGAGCUUGUGGUUTT against Ap3b2 | 0.788 (inactive) |
| GCGAGAUGGAAGGAUCUUGTT against Anapc13 | 5.28 (active) |
| GGGCUACAUUCCUUCCAAUTT against Frk | 5.59 (active) |
| GGAAAACCUAAUAAGGUUCTT against Iqce | 2.72 (active) |
| GGUGUCCAACAAGCUCAAGTT against F8a | -0.337 (inactive) |
| GCACUUACCGGAUCCAUUGTT against Clk4 | -0.793 (inactive) |
| GCUAAGAUUCCUUCCAGUATT against Adm2 | 0.98 (inactive) |
| GGAUGAAAUUGUGUUAUCUTT against Snrk | -0.371 (inactive) |
| GCCACAUAAGGUUGUUCCCTT against Gamt | 2.9 (active) |
| GGAGAAGACACAGAGAACCTT against Pkd2l1 | 0.645 (inactive) |
